PubChem BioAssay (NCATS)
Inconclusive results are not listed. Unmarked numbers belong to inactive results. Activity calls are given as the source filed them. Calls come from the whole dose curve; as a rule, active = well fitted inhibition curve with a large enough effect; inconclusive = small, poorly fitted or top-dose-only effect; inactive = flat fitted curve, though single readings scatter.
% is set by controls: 0 for no effect and ±100 for the full control effect.

The compounds below were run on WaGa (assay: qHTS assay to identify novel small-molecules to repurpose for Merkel cell carcinoma treatment (AID 1296009; note: nearly all actives have a fitted effect of over 60% in size)). Conditions: MCC and control cell lines, CellTiter-Glo viability, 72 h; series mostly up to 46 µM; activity change, negative = cytotoxicity: at the top concentration.
Summary of the method: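 Cells were incubated with compound for 72 hr at 37 degree celsius before CellTiter-Glo addition. Luminescence was normalized with no-cell wells as full cytotoxicity and DMSO as baseline.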
With `COCCc1ccccn1` the “activity change, negative = cytotoxicity” value was -6.6%. For `OC1(c2ccccc2)CCNCC1`, the “activity change, negative = cytotoxicity” value was 0.995%. For `O=C1NC(c2ccccc2)(c2ccccc2)C(=O)N1COP(=O)(O)O`, the “activity change, negative = cytotoxicity” value was 22.1%. With `COC(=O)c1cc(Cl)ccc1OC` the “activity change, negative = cytotoxicity” value was -2.77%. `COC(=O)CCCCC(CCSS/C(CCO)=C(\C)N(C=O)Cc1cnc(C)nc1N)SC(C)=O` (stereo unspecified) was tested, and the “outcome” value was “inactive”. With `COc1ccc2nc(SCc3ncc(C)c(OC)c3C)[nH]c2c1` the “activity change, negative = cytotoxicity” value was -10%. With `Cc1ccc(C(C)OC(=O)C2(C)CCC(C(=O)O)C2(C)C)cc1` (stereo unspecified) the “activity change, negative = cytotoxicity” value was 0.105%. `CN(C)CCN1CCN(c2cccc(Cl)c2)C1=O` was tested, and the “activity change, negative = cytotoxicity” value was 7.77%. `CCOC(=O)C(=O)CCCCCCl` was tested, and the “activity change, negative = cytotoxicity” value was 9.5%. `CCOC(=O)Oc1ccc(CCNC(=O)[C@H](CCSC)NC(C)=O)cc1OC(=O)OCC` was tested, and the “activity change, negative = cytotoxicity” value was -19.6%. In the case of `COC(=O)c1cc(Cl)c(NC(C)=O)cc1OC`, the “activity change, negative = cytotoxicity” value is reported as 13.3%. In the case of `CCN1CCN(c2cc(-c3ccc(F)cc3)c3c(n2)CCCCCC3)CC1`, the “activity change, negative = cytotoxicity” value is reported as 5.83% [at 16.1 µM]. With `CCCc1ncc(C(=O)O)s1` the “activity change, negative = cytotoxicity” value was 12%. `Cc1coc2ccccc2c1=O` was tested, and the “activity change, negative = cytotoxicity” value was 17.1%. With `O=C1CC2(CCCC2)CC(=O)N1` the “activity change, negative = cytotoxicity” value was 15.3%. For `COC(=O)/C=C\C(=O)OC`, the “activity change, negative = cytotoxicity” value was 8.16%. For `C#CC(C)(CC)OC(=O)c1ccccc1C(=O)O` (stereo unspecified), the “activity change, negative = cytotoxicity” value was 7.01%. `O=C(O)Cn1c(=O)n(Cc2ccc(Br)cc2F)c(=O)c2ccc(Cl)cc21` was tested, and the “activity change, negative = cytotoxicity” value was 10.8%. For `CN1CCN(N)CC1`, the “activity change, negative = cytotoxicity” value was -12.1%. For `CC(CC(C#N)(c1ccccc1)C(C)C)N(C)C` (stereo unspecified), the “activity change, negative = cytotoxicity” value was -8.92%. With `CCOC(=O)CN1CCCC1=O` the “activity change, negative = cytotoxicity” value was 10.8%. With `CC(C)(C)NCC(O)COc1ccccc1OCC1CCCO1` (stereo unspecified) the “activity change, negative = cytotoxicity” value was 6.67%. `CCN(CC)CC(=O)Oc1ccc(NC(C)=O)cc1` was tested, and the “activity change, negative = cytotoxicity” value was 11.6%. For `COC(=O)/C=C(/C)N`, the “activity change, negative = cytotoxicity” value was 6.18%. For `C#Cc1ccc(-c2ccccc2F)cc1`, the “activity change, negative = cytotoxicity” value was 12.9%. `NS(=O)(=O)c1cc(C(=O)NN2C[C@H]3[C@H]4CCC(C4)[C@H]3C2)ccc1Cl` was tested, and the “activity change, negative = cytotoxicity” value was 6.22%. `Cc1[nH]cnc1-c1ccc(Cl)cc1` was tested, and the “activity change, negative = cytotoxicity” value was -0.271%. In the case of `c1ccc2c(c1)CCc1ccccc1N2`, the “activity change, negative = cytotoxicity” value is reported as 12.7%. `COC(=O)c1cc(S(N)(=O)=O)ccc1OC` was tested, and the “activity change, negative = cytotoxicity” value was 14.3%. With `CCOc1ccccc1OCC1CNCCO1` (stereo unspecified) the “activity change, negative = cytotoxicity” value was 15.3%. In the case of `O=C(C1CCCCC1)N1CC(=O)N2CCCc3ccccc3C2C1` (stereo unspecified), the “activity change, negative = cytotoxicity” value is reported as 12.4%. In the case of `CCn1ccc(NS(=O)(=O)c2ccc(N)cc2)nc1=O`, the “activity change, negative = cytotoxicity” value is reported as 20%. With `CSCC[C@H](NC(=O)[C@H](Cc1c[nH]c2ccccc12)NC(=O)CCNC(=O)OC(C)(C)C)C(=O)N[C@@H](CC(=O)O)C(=O)N[C@@H](Cc1ccccc1)C(N)=O` the “activity change, negative = cytotoxicity” value was 4.29%. For `O=C(O)C(=O)Nc1cccc(-c2nn[nH]n2)c1`, the “activity change, negative = cytotoxicity” value was 8.73%. `COc1ccc(CCC(C)=O)cc1` was tested, and the “activity change, negative = cytotoxicity” value was -1.66%. For `COc1cc(S(N)(=O)=O)cc(C(=O)O)c1OC`, the “activity change, negative = cytotoxicity” value was 9.66%.
